Assay results reported in the supplement of paper PMC6555819.

Legend:
Assay in all cases: PBM binding z-score (relative to random genomic background probes); higher = stronger binding; sequences stand for … in GC…GCGATTGACAGCGTAGAATGAAGG
[1] = test system: FXR:RXRa (NR concentration 270 nM, RXRa partner concentration 90 nM)
Outline: (§1)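 Binding z-scores take random background probes as their reference. They come from custom Agilent 4×180K protein-binding microarrays incubated 1 h with ligand-free nuclear receptor dimers, with antibodies against each partner (one per run) detecting binding. Scanned fluorescence was regression-normalized.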

[2] = test system: LXRa:RXRa (NR concentration 270 nM, RXRa partner concentration 90 nM)
Outline: as §1

[3] = test system: LXRa homodimer (NR concentration 270 nM)
Outline: as §1

[4] = test system: LXRb:RXRa (NR concentration 270 nM, RXRa partner concentration 90 nM)
Outline: as §1

[5] = test system: LXRb homodimer (NR concentration 270 nM)
Outline: as §1

[6] = test system: PPARa:RXRa (NR concentration 270 nM, RXRa partner concentration 90 nM)
Outline: as §1

[7] = test system: PPARg:RXRa (NR concentration 180 nM, RXRa partner concentration 90 nM)
Outline: as §1

[8] = test system: PPARg:RXRa 270nM:90nM, anti-RXR (NR concentration 270 nM, RXRa partner concentration 90 nM)
Outline: as §1

[9] = test system: PPARg:RXRa 30nM:10nM, anti-RXR (NR concentration 30 nM, RXRa partner concentration 10 nM)
Outline: as §1

[10] = test system: PPARg:RXRa 90nM:30nM, anti-RXR (NR concentration 90 nM, RXRa partner concentration 30 nM)
Outline: as §1

[11] = test system: PPARg:RXRa DBDmut IVT, anti-RXR (DBD mutation: RXRa K156A/R161A, NR concentration 270 nM, RXRa partner concentration 90 nM)
Outline: as §1

[12] = test system: PPARg:RXRa IVT, anti-PPARg (NR concentration 270 nM, RXRa partner concentration 90 nM)
Outline: as §1

[13] = test system: PPARg DBDmut:RXRa IVT, anti-PPARg (DBD mutation: PPARg1 K132A/R137A, NR concentration 270 nM, RXRa partner concentration 90 nM)
Outline: as §1

[14] = test system: PPARg DBDmut IVT, anti-PPARg (DBD mutation: PPARg1 K132A/R137A, NR concentration 270 nM)
Outline: as §1

[15] = test system: PPARg homodimer (NR concentration 180 nM)
Outline: as §1

[16] = test system: PXR:RXRa (NR concentration 270 nM, RXRa partner concentration 90 nM)
Outline: as §1

[17] = test system: PXR homodimer (NR concentration 270 nM)
Outline: as §1

[18] = test system: RARa:RXR (NR concentration 270 nM, RXRa partner concentration 90 nM)
Outline: as §1

[19] = test system: RARa homodimer (NR concentration 270 nM)
Outline: as §1

[20] = test system: RARb:RXRa (NR concentration 270 nM, RXRa partner concentration 90 nM)
Outline: as §1

| Sequence | PBM binding z-score [1] | PBM binding z-score [2] | PBM binding z-score [3] | PBM binding z-score [4] | PBM binding z-score [5] | PBM binding z-score [6] | PBM binding z-score [7] | PBM binding z-score [8] | PBM binding z-score [9] | PBM binding z-score [10] | PBM binding z-score [11] | PBM binding z-score [12] | PBM binding z-score [13] | PBM binding z-score [14] | PBM binding z-score [15] | PBM binding z-score [16] | PBM binding z-score [17] | PBM binding z-score [18] | PBM binding z-score [19] | PBM binding z-score [20] |
| --- | --- | --- | --- | --- | --- | --- | --- | --- | --- | --- | --- | --- | --- | --- | --- | --- | --- | --- | --- | --- |
| ACTATTAGTTGAGACGAGGGCCACCGATAGGTTG | -0.105 | -0.102 | -0.224 | -0.593 | 0.0596 | -0.508 | 0.594 | -0.159 | 0.0911 | -0.12 | -0.292 | 0.0879 | 0.833 | 0.398 | -0.375 | -0.504 | -0.253 | -0.185 | 0.235 | 0.235 |
| CCTAGTTGGACAAGGTCACACACGCTATAGGTAC | 3.57 | 3.53 | 1.48 | 3.58 | 0.67 | 4.1 | 2.58 | 2.92 | 0.968 | 2.08 | 0.793 | 2.52 | 0.526 | 0.701 | 3.15 | 3.9 | 1.97 | 4.4 | 2.1 | 3.85 |
| TCGAGTAGGTTAGCGGCATTCAGAATGGCGTCGA | -0.731 | -0.487 | -0.848 | -0.653 | -1.3 | 0.0919 | -0.173 | 0.409 | 0.448 | 0.475 | 1.81 | 0.944 | -1.28 | -0.893 | -1.05 | -0.724 | -0.924 | -0.504 | -1.29 | 0.21 |
| TCTATTAGTTGATTAGAGCAACCGAAACAGCGGA | 0.47 | 0.476 | 0.0625 | 0.326 | 0.361 | 0.484 | -0.0852 | 1.56 | 3.21 | 2.38 | 1.66 | 0.345 | 0.782 | 0.622 | -0.0743 | 0.128 | -0.0101 | 0.143 | 0.166 | 0.00144 |
| TGTCAAATTTCAAAGGTAACGTAAGTATCCACAC | 0.556 | 0.784 | -0.0184 | 0.869 | 0.492 | 0.954 | 0.712 | 1.41 | 1.62 | 1.41 | -0.296 | 1.37 | 1 | 1.11 | 0.532 | 0.473 | 0.33 | 0.98 | 0.848 | 1.04 |
| ACTATTAGTTCACTTAGGGCAACCGATACGACGC | 1.66 | 0.968 | 0.685 | 0.657 | 0.81 | 0.893 | 1.04 | 0.566 | 0.591 | 0.169 | 0.466 | 0.672 | 1.13 | 1.63 | 0.741 | 1.86 | 5.76 | 0.774 | 0.399 | 2.35 |
| CCTGCTAGGCCATGGTCAGCTAATCTACAGTATG | -0.543 | -0.565 | -0.936 | -0.753 | -0.769 | -0.617 | 0.069 | -0.552 | -0.451 | -0.579 | 1.36 | 0.103 | -0.241 | -1.56 | -0.736 | -0.665 | -0.705 | -0.631 | -0.715 | 0.929 |
| TCTCGGAGGACTCGAAAGGTCAGAGCTCGACATC | 1.95 | 2.86 | 1.04 | 2.66 | -0.682 | 3.21 | 0.567 | 2.34 | 2.29 | 1.88 | 1.26 | 0.952 | -0.254 | -0.419 | 1.63 | 3.16 | 0.0023 | 3.76 | -0.0102 | 3.62 |
| TCGAGTAGGTTAGTCGGGTCATTCAGCCAACATA | 1.62 | 1.62 | 0.312 | 1.98 | -0.941 | 3.14 | 1.39 | 2.4 | 1.36 | 1.95 | 2.57 | 3.67 | -0.174 | -0.903 | 1.13 | 2.57 | 1.01 | 2.77 | -0.535 | 1.79 |
| ATCGAAAGGTCGTGAGGTGAGTATCCAGAAAGGC | 5.07 | 4.11 | 0.195 | 3.04 | 0.388 | 4.97 | 4.11 | 4.31 | 1.14 | 2.9 | 0.293 | 2.48 | 1.2 | 1.27 | 1.41 | 3.13 | 0.135 | 4.25 | 0.545 | 3.93 |
| ATCTCTAGGTAAGACTCAGTTCAGAGAAGAACGC | 0.455 | 0.578 | 0.401 | -0.0123 | 0.78 | -0.0205 | 0.366 | 0.339 | 0.28 | 0.268 | 1.92 | 1.16 | 1.58 | 0.9 | 1.02 | 0.856 | 1.56 | 0.299 | 0.962 | 0.134 |
| ACAATTAGTTGAGACGAGGGCAACCGATAGGTTG | 0.779 | 0.374 | 0.178 | 0.228 | -0.183 | 0.503 | 0.794 | 0.375 | 0.274 | 0.45 | -0.0279 | 0.475 | 0.916 | 0.299 | 0.566 | 1.37 | 0.711 | 1.13 | 0.878 | 1.14 |
| GATACAGGGTCAAGGCCAGGGTACGCGTATTGAT | 6.68 | 4.26 | -0.139 | 3.62 | -0.397 | 5.82 | 5.63 | 5.3 | 2.2 | 4.46 | 1.85 | 4.19 | 0.695 | 0.43 | 3.1 | 4.32 | 0.122 | 5.19 | 0.648 | 4.5 |
| TCATATAGGTAATACAGATGAAAGTCGGCATCTA | 0.463 | 0.531 | 0.032 | 0.521 | 0.268 | 1.08 | 1.47 | 1.93 | 4.02 | 2.97 | 3.53 | 2.32 | 1.22 | 1.05 | 0.725 | 0.46 | 0.387 | 0.646 | 1.28 | 0.19 |
